# In PubChem BioAssay AID624330 (Southern Research Specialized Biocontainment Screening …, 2012):
# Hit rate of the full screen: of about 340,000 compounds, about 2,100 (0.62%) were called active. Not all results are given here. Measured potencies and affinities stand elsewhere. A number with no mark means an inactive call.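 How the source made its calls: active means first-screen hits whose inhibition reached a set limit at any dose in the follow-up dose series; inconclusive means inhibition above the set first-screen limit but never retested; inactive means the rest.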
# Target: Rac GTPase-activating protein 1 (Homo sapiens) (UniProt Q9H0H5)
# Experiment: MgcRacGAP GTPase-activating activity inhibitors, confirmation, biochemical, ADP Hunter fluorescence, primary and confirmatory (AID 624330);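 further: fluorescence reports GDP produced by GAP-driven GTP hydrolysis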
# Conditions: MgcRacGAP-stimulated Rac1 GTP hydrolysis, at 30 µM, hits give high values, GST-tagged Rac1 F28L mutant substrate
# Chain of Rac GTPase-activating protein 1 (Homo sapiens) (Q9H0H5 whole entry, looked up): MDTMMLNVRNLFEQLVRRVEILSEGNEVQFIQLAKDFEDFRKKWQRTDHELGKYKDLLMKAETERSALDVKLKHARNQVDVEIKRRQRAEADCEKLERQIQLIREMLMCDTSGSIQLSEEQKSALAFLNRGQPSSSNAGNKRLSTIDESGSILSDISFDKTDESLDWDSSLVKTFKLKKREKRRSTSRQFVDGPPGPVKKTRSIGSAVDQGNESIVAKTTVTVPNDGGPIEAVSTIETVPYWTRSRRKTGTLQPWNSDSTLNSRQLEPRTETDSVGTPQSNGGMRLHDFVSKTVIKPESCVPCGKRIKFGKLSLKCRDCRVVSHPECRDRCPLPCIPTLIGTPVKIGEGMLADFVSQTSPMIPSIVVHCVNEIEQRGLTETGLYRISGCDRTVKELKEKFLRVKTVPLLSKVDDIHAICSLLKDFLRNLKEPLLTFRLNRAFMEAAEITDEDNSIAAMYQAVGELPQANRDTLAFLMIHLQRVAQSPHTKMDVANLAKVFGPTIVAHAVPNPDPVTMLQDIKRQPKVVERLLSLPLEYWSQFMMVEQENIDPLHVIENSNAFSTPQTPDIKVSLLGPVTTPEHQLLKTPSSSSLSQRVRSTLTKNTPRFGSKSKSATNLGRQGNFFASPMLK
row,Structure (SMILES),inhibition [%]
1,COC(=O)c1c(C)[nH]c(C(=O)OC(C)C(=O)N2CCOCC2)c1C (centres undefined),13.4
2,O=C(COC(=O)CC12CC3CC(CC(C3)C1)C2)Nc1ncc(Cl)cc1Cl,3.82
3,COc1ccc(C(=O)OCC(=O)N2CCN(C(=O)c3ccco3)CC2)cc1OC,0.19
4,COc1ccc2c(c1)C(c1ccc(C)o1)=NNC(c1ccccc1)=N2,2.46
5,CCC1=NN(C(=O)Cc2ccccc2)C(O)(c2ccncc2)C1 (centres undefined),5.64
6,CCN(CC)c1ccc(/C=N/N2CCN(c3ccccc3OC)CC2)cc1,13
7,CCN(CC)c1ccc(/C=N/N2CCN(Cc3ccccc3)CC2)c(O)c1,25.7
8,CCN(Cc1ccccc1)c1ccc(/C=N/NC(=O)c2cccc(S(=O)(=O)N3CCOCC3)c2)cc1,9.77
9,CCN(CC)c1ccc(/C=N/N2CCN(Cc3ccc(C)cc3)CC2)c(O)c1,15.3
10,Cc1c(N(CC(=O)O)S(=O)(=O)c2ccccc2)c(=O)n(-c2ccccc2)n1C,11.2
11,O=C(c1ccc(NS(=O)(=O)c2cccc3cccnc23)cc1)N1CCCCC1,-16.1
12,CCOc1ccc(NC(=O)CN(C)C(=O)c2ccc(C)c(S(=O)(=O)N3CCCCC3)c2)cc1OCC,6.08
13,O=[N+]([O-])c1ccc2[nH]c(O)c(N=NC(=S)NCC3CCCO3)c2c1 (centres undefined),9.66
14,COc1cccc(NC(=O)C(=O)NCC2CCCN2S(=O)(=O)c2ccccc2)c1 (centres undefined),3.83
15,CCc1ccccc1-n1nnnc1-c1cnccc1C(F)(F)F,4.03
16,O=S(=O)(Cc1c(F)cccc1Cl)c1ncn[nH]1,5.34
17,CN(C)c1ccc(CNn2cnnc2SCC(=O)NC(C)(C)C)cc1,14.5
18,Cc1[nH]n(-c2ccccc2)c(=O)c1-c1ccc(Cl)cc1,8.45
19,Cc1[nH]n(-c2cccc(Cl)c2)c(=O)c1-c1ccccc1,30.6
20,COc1ccc([N+](=O)[O-])cc1N(CC(=O)N1CCN(Cc2ccccc2)CC1)S(C)(=O)=O,6.86
21,COc1ccc(OC)c(NC(=O)COC(=O)CCCN2C(=O)c3ccccc3C2=O)c1,3.2
22,C[C@@H]1COC(=O)CCC/C=C\C[C@@H](CC(=O)N(CCO)Cc2ccccc2)C(=O)N1,4.52
23,COc1ccc(-c2cc3ccccc3n2CC(O)CN2CCC(C)CC2)cc1 (centres undefined),9.85
24,COc1ccc(-c2cc3ccccc3n2CC(O)CN2CCOCC2)cc1 (centres undefined),4.64
